Measurements as given in PubChem BioAssay AID1851 (National Center for Advancing Translational Sciences (NCATS), 2009).
Among all 16,000 compounds or so, about 5,800 (36%) were called active. About 23% were inconclusive and are not listed. Calls come from the whole dose curve; as a rule, active = well fitted curve in the direction sought with a large enough effect; inconclusive = small, poorly fitted or top-dose-only effect, or effect the other way; inactive = no such curve, though single readings can be large or run the other way. This is one part of the list. A structure can be active in one record and inactive in another.

Target: Cytochrome P450 2C19 (Homo sapiens) (UniProt P33261)
Sequence (P33261 whole entry, looked up): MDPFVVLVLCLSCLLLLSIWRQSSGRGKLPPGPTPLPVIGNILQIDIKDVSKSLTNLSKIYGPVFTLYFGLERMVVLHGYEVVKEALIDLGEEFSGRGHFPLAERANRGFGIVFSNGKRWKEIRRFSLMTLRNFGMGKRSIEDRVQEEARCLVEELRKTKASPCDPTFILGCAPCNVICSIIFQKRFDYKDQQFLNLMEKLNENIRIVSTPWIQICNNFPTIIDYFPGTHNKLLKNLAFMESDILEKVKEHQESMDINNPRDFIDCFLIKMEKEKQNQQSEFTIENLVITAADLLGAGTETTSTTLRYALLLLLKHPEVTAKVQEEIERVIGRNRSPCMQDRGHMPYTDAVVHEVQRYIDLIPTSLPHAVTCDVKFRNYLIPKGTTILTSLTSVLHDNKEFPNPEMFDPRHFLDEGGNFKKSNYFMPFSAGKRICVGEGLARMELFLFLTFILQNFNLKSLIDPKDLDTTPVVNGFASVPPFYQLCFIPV
Assay: Cytochrome panel assay with activity outcomes
Conditions: recombinant CYP, pro-luciferin dealkylation, luminescence, p450-cyp2c19; series mostly up to 57.1 µM; activity, negative = inhibition: at the top concentration
% is set by controls: 0 for no effect and ±100 for the full control effect.

Row | Structure (SMILES) | activity, negative = inhibition | AC50
1 | O=C(CSCC(=O)OCn1nnc2ccccc2c1=O)Nc1ccc(Cl)cc1 | – | 11.2 µM (active)
2 | COc1ccccc1CN1CCCC2(CCN(C(C)=O)CC2)C1 | -44.6% (inactive) | –
3 | CC12COC3(C(=O)Nc4nccs4)CC1CCC32C (centres undefined) | – | 2.24 µM (active)
4 | COc1ccc(-c2csc(N3C(=N)SCC3=O)n2)cc1 | -31.8% (inactive) | –
5 | O=C(O)CC/C=C\CC[C@H]1[C@@H](N2CCCCC2)[C@@H](O)C[C@@H]1OCc1ccc(-c2ccccc2)cc1 | 12.9% (inactive) | –
6 | CC1CCN(CC[C@H]2CCCN2S(=O)(=O)c2cccc(O)c2)CC1 | -20.6% (inactive) | –
7 | COc1ccccc1-c1nc(NCCNC(C)=O)c2ccccc2n1 | -0.29% (inactive) | –
8 | N[C@@H](C(=O)O)c1ccc(C(=O)O)c(O)c1 | 20.8% (inactive) | –
9 | Cc1ccc(SCc2[nH]nc3c2C(C(C)C)C(C#N)=C(N)O3)cc1 (centres undefined) | – | 3.16 µM (active)
10 | Cc1ccccc1-n1cnc2cc(NCc3cccs3)ccc21 | – | 2.51 µM (active)
11 | COc1ccc(CNc2ncnc3ccc(-c4ccccc4OC)cc23)c(OC)c1 | – | 7.94 µM (active)
12 | CN(Cc1ccco1)c1ncncc1-c1ccccc1Cl | – | 0.794 µM (active)
13 | N#Cc1ccc(CN2CCC3(CC2)CCN(C(=O)c2ccncc2)CC3)cc1 | 33.2% (inactive) | –
14 | Nc1cc(=O)[nH]c(SCC(=O)Nc2ccc(S(=O)(=O)N3CCOCC3)cc2)n1 | 25.5% (inactive) | –
15 | CCc1ccccc1NC(=S)NCc1ccc2c(c1)OCO2 | – | 1.26 µM (active)
16 | Nc1ncnc2c1ncn2[C@@H]1CCCO1 | 14.6% (inactive) | –
17 | Cc1ccc(CS(=O)(=O)CCC(=O)NCCCN2CCCC2=O)cc1 | 54.4% (inactive) | –
18 | COCCN1C(=O)C(=O)/C(=C(/O)c2cccc(OC)c2)C1c1ccc(C)o1 (centres undefined) | -7.14% (inactive) | –
19 | CC(C)c1ccc(CN(C(=O)C2COc3ccccc3O2)C2CCS(=O)(=O)C2)cc1 (centres undefined) | – | 10 µM (active)
20 | COc1cc2c3cc1Oc1c(OC)c(OC)cc4c1[C@@H](Cc1ccc(O)c(c1)Oc1ccc(cc1)C[C@@H]3N(C)CC2)CN(C)C4 | -44.9% [at 11.4 µM] (inactive) | –
21 | CC1=C(C#N)C(Nc2ccc(Cl)cn2)(C(F)(F)F)C(=O)N1 (centres undefined) | – | 0.794 µM (active)
22 | Cc1cc2c(=O)[nH]c(N)nc2nc1C | 20.6% [at 11.4 µM] (inactive) | –
23 | CC1=CC(=O)c2ccccc2C1=O | – | 2.51 µM (active)
24 | O=C(O)[C@H](/C=C\c1ccccc1)c1ccccc1 | -22.1% [at 11.4 µM] (inactive) | –
25 | O=C(N/N=C/c1cccc(OCc2ccccc2)c1)c1cccs1 | – | 5.01 µM (active)

Row | Structure (SMILES) | activity, negative = inhibition | AC50
26 | C[C@@H]1CCc2cc(F)cc3c(=O)c(C(=O)O)cn1c23 | -0.104% [at 25.6 µM] (inactive) | –
27 | CC(C)[C@@H]1[C@H]2CC[C@H](C2)[C@H]1N | -13.4% (inactive) | –
28 | CNC(=O)c1sc(-c2cccnc2)nc1C | -9.33% (inactive) | –
29 | Cc1cc2c(c(=O)o1)[C@H](O)[C@H]1O[C@@H]1C2=O | -43.4% [at 11.4 µM] (inactive) | –
30 | Nc1nc(N)c(CCCCc2ccccc2)c(N)n1 | -22.9% [at 11.4 µM] (inactive) | –
31 | Nc1nonc1-n1nncc1-c1ccccc1 | – | 6.31 µM (active)
32 | COc1cc(/C=N/NC(=O)c2cccnc2)ccc1OC(=O)c1ccc2c(c1)OCO2 | -16.9% (inactive) | –
33 | CCCCNc1c(C(=O)OCC)c(C)nc2c1cnn2CC | -9.56% [at 25.6 µM] (inactive) | –
34 | COC(=O)c1cc(C(=O)c2cccc(Cl)c2Cl)cn1C | – | 1.26 µM (active)
35 | O=C(c1ccco1)N1CCC2(CC1)CN(Cc1cc(C(F)(F)F)cc(C(F)(F)F)c1)C2 | -26.9% (inactive) | –
36 | COCCn1c(=O)c(-c2ccc(F)cc2)nc2cnc(N(C)C)nc21 | – | inactive
37 | OCCCN=C1CCCCC1 | 31.2% [at 11.4 µM] (inactive) | –
38 | COc1ccc(OC)c(S(=O)(=O)N2CCC(C(=O)NCCc3ccccc3)CC2)c1 | -28.3% (inactive) | –
39 | COc1cc2nncc(SCc3ccc(Cl)c(Cl)c3)c2cc1OC | – | 2.51 µM (active)
40 | CCCn1nc2cc(C(=O)NC3CCCc4ccccc43)ccc2c1OCC (centres undefined) | – | 28.2 µM (active)
41 | COc1cccc(/C=N/NC(=O)C(=O)NCc2cccnc2)c1 | -29.3% (inactive) | –
42 | Fc1ccc(CN(C2=NCCN2)c2c(Cl)cccc2Cl)cc1 | -36.9% (inactive) | –
43 | COc1cccc(OC)c1OCCNC[C@@H]1COc2ccccc2O1 | – | 794 nM (active) and inactive
44 | CO[C@H]1COC(=O)C/C=C\[C@H](C)[C@@H](OC)COC(=O)[C@H](Cc2ccccc2)NC(=O)C/C=C\[C@@H]1C | -37.5% [at 11.4 µM] (inactive) | –
45 | COc1ccc(C(=O)NCC(=O)OCc2cccc(Br)c2)cc1 | – | 3.55 µM (active)
46 | CC1CC/C(=C\c2ccc3c(c2)OCO3)C(=O)/C1=C/c1ccc2c(c1)OCO2 (centres undefined) | – | 2.82 µM (active)
47 | Cc1ccc(NC(=O)Nc2ncccc2C)cc1 | – | 15.8 µM (active)
48 | CCOC(=O)/C(C#N)=C\c1ccc(OCC(=O)Nc2ccc(C)cc2C)c(OC)c1 | – | 2.82 µM (active)
49 | Cc1ccc(-c2csc(N3CCC(NS(=O)(=O)c4ccc5c(c4)OCCO5)CC3)n2)cc1 | – | 3.16 µM (active)
